Results published in PubChem BioAssay AID1159580 (chemical genetic matrix, 2015).
Values joined by “and” are separate entries in the source; they are usually repeats but may differ in a detail not shown here. Identical values can stand only once. Among all 5,500 compounds or so, about 2,000 (36%) were called active. Inconclusive results (about 18%) are left out. Cut-off read from the data, not from the text of the source: active = normalized growth mostly below about 0.91 (no sharp cut-off); inconclusive = no clear call, values can overlap the other calls; inactive = mostly above about 0.92. The list shows a part of the results.

Assay: chemical genetic growth profiling, strain panel (AID 1159580);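 note: tested at 20 µM; growth read once vehicle control cultures reached saturation at 30 °C; 1 = growth at the plate median or of vehicle wells; lower values mean less growth of the strain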
Conditions: S. cerevisiae deletion strains, growth OD

Measured: normalized growth

O=C(OCc1ccccc1)c1ccccc1
0.789 (active) and 0.886 (inactive): locus YJL095W, strain BCK1, stronger effect = lower value
inactive: locus YAL021C, strain ccr4, stronger effect = lower value 1.02 | locus YAL026C, strain drs2, stronger effect = lower value 0.93 | locus YAL030W, strain snc1, stronger effect = lower value 0.967 | locus YBL061C, strain skt5, stronger effect = lower value 0.966 | locus YBR009C, strain hhf1, stronger effect = lower value 0.954 | locus YBR021W, strain FUR4, stronger effect = lower value 1 | locus YBR023C, strain chs3, stronger effect = lower value 0.942 | locus YBR171W, strain sec66, stronger effect = lower value 0.927 | locus YBR229C, strain ROT2, stronger effect = lower value 0.994 | locus YBR231C, strain swc5, stronger effect = lower value 0.995 | locus YBR279W, strain paf1, stronger effect = lower value 0.979 | locus YCL011C, strain gbp2, stronger effect = lower value 0.978 | locus YCL016C, strain dcc1, stronger effect = lower value 0.947 | locus YCL029C, strain bik1, stronger effect = lower value 0.969 | locus YCL061C, strain MRC1, stronger effect = lower value 0.958 | locus YCL069W, strain vba3, stronger effect = lower value 0.966 | locus YCR088W, strain abp1, stronger effect = lower value 0.946 | locus YDL005C, strain med2, stronger effect = lower value 0.981 | locus YDL035C, strain GPR1, stronger effect = lower value 0.961 | locus YDL040C, strain nat1, stronger effect = lower value 0.978 | locus YDL074C, strain BRE1, stronger effect = lower value 0.95 | locus YDL101C, strain DUN1, stronger effect = lower value 0.939 | locus YDL134C, strain PPH21, stronger effect = lower value 0.926 | locus YDL185W, strain tfp1, stronger effect = lower value 0.986 | locus YDL192W, strain arf1, stronger effect = lower value 0.973 | locus YDR001C, strain nth1, stronger effect = lower value 0.943 | locus YDR069C, strain doa4, stronger effect = lower value 1.01 | locus YDR101C, strain arx1, stronger effect = lower value 0.96 | locus YDR159W, strain sac3, stronger effect = lower value 0.951 | locus YDR162C, strain NBP2, stronger effect = lower value 0.941 | locus YDR195W, strain ref2 1.02 | locus YDR297W, strain sur2, stronger effect = lower value 0.961 | locus YDR318W, strain mcm21, stronger effect = lower value 0.948 | locus YDR334W, strain swr1, stronger effect = lower value 0.977 | locus YDR335W, strain msn5, stronger effect = lower value 0.95 | locus YDR388W, stronger effect = lower value 0.97 | locus YDR392W, strain spt3, stronger effect = lower value 0.764 | locus YEL003W, strain gim4, stronger effect = lower value 0.959 | locus YEL037C, strain rad23, stronger effect = lower value 0.97 | locus YEL061C, strain CIN8 (second series), stronger effect = lower value 0.925 | locus YEL061C, strain CIN8, stronger effect = lower value 0.988 | locus YER015W, strain faa2, stronger effect = lower value 0.966 | locus YER016W, strain bim1, stronger effect = lower value 0.973 | locus YER110C, stronger effect = lower value 0.975 | locus YER111C, strain swi4, stronger effect = lower value 0.957 | locus YER155C, strain BEM2, stronger effect = lower value 0.98 | locus YER167W, strain BCK2, stronger effect = lower value 0.942 | locus YFR010W, strain ubp6, stronger effect = lower value 1.01 | locus YGL078C, strain dbp3, stronger effect = lower value 0.943 | locus YGL086W, strain mad1, stronger effect = lower value 0.959 | locus YGL167C, strain pmr1, stronger effect = lower value 0.965 | locus YGL173C, strain kem1, stronger effect = lower value 0.927 | locus YGL227W, strain vid30, stronger effect = lower value 0.96 | locus YGL240W, strain doc1, stronger effect = lower value 0.968 | locus YGL248W, strain PDE1, stronger effect = lower value 0.944 | locus YGL253W, strain hxk2, stronger effect = lower value 0.972 | locus YGR135W, strain pre9, stronger effect = lower value 0.949 | locus YGR229C, strain SMI1, stronger effect = lower value 0.852 | locus YGR252W, strain gcn5, stronger effect = lower value 0.923 | locus YHR027C, strain rpn1, stronger effect = lower value 0.979 | locus YHR030C, strain SLT2, stronger effect = lower value 0.953 and 0.899 | locus YHR079C, strain IRE1 (second series), stronger effect = lower value 0.969 | locus YHR079C, strain IRE1, stronger effect = lower value 0.902 | locus YHR094C, strain hxt1, stronger effect = lower value 0.967 | locus YHR129C, strain ARP1, stronger effect = lower value 0.976 | locus YHR200W, strain rpn10, stronger effect = lower value 0.979 | locus YIL066C, strain RNR3, stronger effect = lower value 0.942 | locus YIL073C, strain SPO22, stronger effect = lower value 0.924 | locus YIL125W, strain kgd1, stronger effect = lower value 0.95 | locus YIR030C, strain dcg1, stronger effect = lower value 0.972 | locus YJL092W, strain hpr5, stronger effect = lower value 0.936 | locus YJL095W, strain BCK1 (second series), stronger effect = lower value 0.959 | locus YJL115W, strain asf1, stronger effect = lower value 0.959 | locus YJL129C, strain trk1, stronger effect = lower value 0.933 | locus YJL134W, strain LCB3, stronger effect = lower value 0.988 | locus YJL154C, strain vps35, stronger effect = lower value 0.96 | locus YJL164C, strain tpk1, stronger effect = lower value 0.922 | locus YJL166W, strain qcr8, stronger effect = lower value 0.941 | locus YJL168C, strain set2, stronger effect = lower value 0.979 | locus YJL187C, strain SWE1 (second series), stronger effect = lower value 0.973 | locus YJL187C, strain SWE1, stronger effect = lower value 0.966 | locus YJR043C, strain POL32, stronger effect = lower value 0.955 | locus YJR066W, strain TOR1, stronger effect = lower value 0.906
active: locus YDR137W, strain rgp1, stronger effect = lower value 0.714 | locus YDR502C, strain sam2, stronger effect = lower value 0.918 | locus YER155C, strain BEM2 (second series), stronger effect = lower value 0.716 | locus YHR013C, strain ard1, stronger effect = lower value 1.31 [resistant] | locus YHR142W, strain chs7, stronger effect = lower value 0.828
